This is an account of results in PubChem BioAssay (NCI).

The structures appear in SMILES notation. Where “and” joins values, the source holds several entries; their conditions need not be identical. Equal values may be shown once. This is part of a sample that, as a whole, favours compounds with a hit. Of some 79,000 tested, about 15% had one in any assay. Where a structure was tested more than once in an assay, its records may differ in their call. Calls of active or inactive are those of the source. Rule as the data show it: active = growth inhibition above about 70%; inactive = the rest.

Test [1] in a line: NCI Yeast Anticancer Drug Screen. Data for the rad50 strain (AID 155).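 Also: 0% = growth of vehicle-only cultures of the same strain.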 Conditions: S. cerevisiae rad50 strain growth inhibition, stronger effect = higher value. The method in brief:
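Vehicle-treated cultures provide the reference for the growth inhibition reported for compound-exposed, repair-deficient yeast.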

Test [2] is described as follows: NCI Yeast Anticancer Drug Screen. Data for the mec2-1 strain (AID 157). Conditions: S. cerevisiae mec2-1 strain, stronger effect = higher value. In short, it runs like this: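 Cells of the genetically defined mec2-1 yeast strain are incubated with test compound. Inhibition of growth is calculated against vehicle-treated controls.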
Test [3] in a line: NCI Yeast Anticancer Drug Screen. Data for the sgs1 mgt1 strain (AID 161).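 Also: 0% = growth of cultures given vehicle only.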 To be noted: S. cerevisiae sgs1 mgt1 strain, stronger effect = higher value. The method in brief:
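Inhibition of yeast growth, normalised to vehicle-treated controls, is reported for a strain bearing genetic alterations in DNA damage repair.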

A short description of test [4]: NCI Yeast Anticancer Drug Screen. Data for the cln2 rad14 strain (AID 165).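 Also: 0% = growth equal to vehicle treated cultures.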 To be noted: S. cerevisiae cln2 rad14 strain, stronger effect = higher value. The method in brief:
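The screen exposed genetically defined yeast (cln2 rad14) to test compounds and scored growth inhibition relative to vehicle-treated controls.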

Test [5] in a line: NCI Yeast Anticancer Drug Screen. Data for the bub3 strain (AID 167). Conditions: S. cerevisiae bub3 mutant strain, stronger effect = higher value. In short, it runs like this:
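Mutant yeast screening strain plus compound; vehicle-treated cultures serve as the 0% inhibition reference.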

The nature of test [6]: NCI Yeast Anticancer Drug Screen. Data for the mlh1 rad18 strain (AID 175). To be noted: S. cerevisiae mlh1 rad18 strain growth inhibition, stronger effect = higher value. The method in brief:
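Compound-treated yeast growth, normalised to vehicle controls. Strain bears defined DNA repair mutations.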

Setting [7] is: at 5.0 µM (retest, dose inferred, filed as 0.5).
The mark [8] stands for this setting: at 50.0 µM (retest, dose inferred, filed as 5.0).

Turning to `COc1cccc(OCCC#N)c1`, the growth inhibition was 2% (inactive) in test [1] (setting [7]); 27% (inactive) in test [1] (setting [8]); -6.7% (inactive) and 72.8% (active) in test [1] (at 50.0 µM); -1% (inactive) in test [2] (setting [7]); 0% (inactive) in test [2] (setting [8]); 4.05% (inactive) and 4.85% (inactive) in test [2] (at 50.0 µM). The growth inhibition is -1% (inactive) in test [3] (setting [7]); 12% (inactive) in test [3] (setting [8]); -5.2% (inactive) and 31.4% (inactive) in test [3] (at 50.0 µM); -7% (inactive) in test [4] (setting [7]); -1% (inactive) in test [4] (setting [8]); -34.8% (inactive) and 20.4% (inactive) in test [4] (at 50.0 µM). Also, the growth inhibition was -6% (inactive) in test [5] (setting [7]); -5% (inactive) in test [5] (setting [8]); -8.35% (inactive) and -22.1% (inactive) in test [5] (at 50.0 µM); 4% (inactive) in test [6] (setting [7]); 19% (inactive) in test [6] (setting [8]); -1.9% (inactive) and 44.9% (inactive) in test [6] (at 50.0 µM).
In the case of `C#CC(C)(C)OC(=O)Nc1ccccc1`, the growth inhibition was 5% (inactive) in test [1] (setting [7]); 86% (active) in test [1] (setting [8]); 12.6% (inactive) and 89.2% (active) in test [1] (at 50.0 µM); -14% (inactive) in test [2] (setting [7]); 62% (inactive) in test [2] (setting [8]); 9.3% (inactive) and 43.6% (inactive) in test [2] (at 50.0 µM). Besides, the growth inhibition is -2% (inactive) in test [3] (setting [7]); 80% (active) in test [3] (setting [8]); -10.1% (inactive) and 84% (active) in test [3] (at 50.0 µM); 0% (inactive) in test [4] (setting [7]); 14% (inactive) in test [4] (setting [8]); -53% (inactive) and 2.95% (inactive) in test [4] (at 50.0 µM). For the same compound, the growth inhibition in test [5] (setting [7]) was -6% (inactive); in test [5] (setting [8]), 79% (active); in test [5] (at 50.0 µM), -7.8% (inactive) and 59.4% (inactive); in test [6] (setting [7]), -3% (inactive); in test [6] (setting [8]) it was 80% (active); in test [6] (at 50.0 µM), 8.4% (inactive) and 86.7% (active).
On to `O=[N+]([O-])c1ccc(Cl)c(C2CC(c3cccc4ccccc34)=Nc3ccccc3S2)c1` (stereo not given), for which the growth inhibition in test [1] (setting [7]) is 0% (inactive); in test [1] (setting [8]) it was 0% (inactive); in test [1] (at 50.0 µM), 31.1% (inactive); in test [2] (setting [7]), 0% (inactive); in test [2] (setting [8]) it was 2% (inactive); in test [2] (at 50.0 µM) it was 83% (active). The growth inhibition in test [3] (setting [7]) is 2% (inactive); in test [3] (setting [8]), 12% (inactive); in test [3] (at 50.0 µM) it was 30.6% (inactive); in test [4] (setting [7]), -1% (inactive); in test [4] (setting [8]) it was 0% (inactive); in test [4] (at 50.0 µM) it was 43.2% (inactive). For the same compound, the growth inhibition is 2% (inactive) in test [5] (setting [7]); 7% (inactive) in test [5] (setting [8]); 35.2% (inactive) in test [5] (at 50.0 µM); -1% (inactive) in test [6] (setting [7]); 6% (inactive) in test [6] (setting [8]); 58.3% (inactive) in test [6] (at 50.0 µM).
On to `CC1(C)OC2C(O)C(O)C3OC(C)(C)OC3C2O1` (stereo not given), for which the growth inhibition in test [1] (setting [7]) was -20% (inactive); in test [1] (setting [8]) it was 6% (inactive); in test [1] (at 50.0 µM), 6% (inactive) and 7.9% (inactive); in test [2] (setting [7]), -13% (inactive); in test [2] (setting [8]), 2% (inactive); in test [2] (at 50.0 µM), 9.35% (inactive) and -8.1% (inactive). Besides, the growth inhibition in test [3] (setting [7]) was -6% (inactive); in test [3] (setting [8]) it was 2% (inactive); in test [3] (at 50.0 µM), 14.4% (inactive) and 6.4% (inactive); in test [4] (setting [7]), -1% (inactive); in test [4] (setting [8]) it was 0% (inactive); in test [4] (at 50.0 µM), 74.1% (active) and -2.4% (inactive). The growth inhibition in test [5] (setting [7]) was 2% (inactive); in test [5] (setting [8]) it was 2% (inactive); in test [5] (at 50.0 µM) it was 61% (inactive) and 15.4% (inactive); in test [6] (setting [7]), 25% (inactive); in test [6] (setting [8]) it was 15% (inactive); in test [6] (at 50.0 µM) it was 44% (inactive) and 9.25% (inactive).
Turning to `O=C(CCl)Nc1ccc(C(=O)N/N=C/c2ccc(Cl)cc2)cc1`, the growth inhibition was 57% (inactive) in test [1] (setting [7]); 90% (active) in test [1] (setting [8]); -8.7% (inactive) in test [1] (at 50.0 µM); 26% (inactive) in test [2] (setting [7]); 65% (inactive) in test [2] (setting [8]); -32.9% (inactive) in test [2] (at 50.0 µM). Also, the growth inhibition is 42% (inactive) in test [3] (setting [7]); 70% (active) in test [3] (setting [8]); -21.8% (inactive) in test [3] (at 50.0 µM); 23% (inactive) in test [4] (setting [7]); 57% (inactive) in test [4] (setting [8]); 7.05% (inactive) in test [4] (at 50.0 µM). In addition, the growth inhibition in test [5] (setting [7]) was 45% (inactive); in test [5] (setting [8]) it was 82% (active); in test [5] (at 50.0 µM), -14.4% (inactive); in test [6] (setting [7]), 41% (inactive); in test [6] (setting [8]), 80% (active); in test [6] (at 50.0 µM), -27.7% (inactive).
